This passage reports binding signal results from article PMC12136788.

Substitutions are numbered along the chain they refer to. Whole data set: some 24,000 sequences, median “enrichment r” near 0.99, cut for the highest 2% near 3.7. The entries come from a sample that favours the highest values as a whole.

To fix the notation:
T1: UNK ZnF1-3 (human, UniProt Q9C0B0 31-174)
T1 sequence: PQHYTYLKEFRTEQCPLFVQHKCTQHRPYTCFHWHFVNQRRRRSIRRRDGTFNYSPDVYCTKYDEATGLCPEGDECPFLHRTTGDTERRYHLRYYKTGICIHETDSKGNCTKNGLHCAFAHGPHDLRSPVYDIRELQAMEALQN

B1: 86747786_86748123_1683_CDS_ENSMUSG00000035671_ENSMUST00000039480|mouse|control|control (ssRNA)
RNA: GGGAGUUCUACAGUCCGACGAUCGUGCUGGUAGGCCAGCUUUCGCUUCUCUGGGGCUGAGUCUGGGAAAAGAGAGUGAGGCUCCUCCUCCAGGCGACAGGCCUCCAGCAGUGCCCUGCAGAGGCAGCCAAUGGGAUCCAGGGGCAACAGAGGAUUGAGCAUCA
B2: chr11:77336104:77336105:-_ENSG00000074201_ENST00000525064|hu_mus|hu_hu_hu_mus_False|68_98 (ssRNA)
RNA: GGGAGUUCUACAGUCCGACGAUCCUCACACAUUGCUGUGAACAUUGCCUCCAAUGCUGACUUAUCACUAGGCACAAAUCGAAAUUCAGAAAUGGGUUCAACAUCAUCAUUGUCUUCCUCAUCUUCAUCAGAGAGAGGUUCUUUCAACAGAGGAUUGAGCAUCA
B3: chr16:5009651:5009652:-_ENSMUSG00000022540_ENSMUST00000023191|mus_hu|FALSE|FALSE (ssRNA)
RNA: GGGAGUUCUACAGUCCGACGAUCUGCAGGGAGACGGUGAAGUAGACCAGGGCGUCGUUGAGCCAGGGGAUCACGCACUCCACUUUGUGCACGUGGCUCACCUCCAGGCGCUGAGAGCCCCACUCGAACAUGGCCCCAGGGCUACAACAGAGGAUUGAGCAUCA
B4: 133220860_133220980_1226_CDS_ENSMUSG00000043257_ENSMUST00000062118|mouse|control|control (ssRNA)
RNA: GGGAGUUCUACAGUCCGACGAUCGUAUAUUAGAGGAAGGUCCCAGGAGCACCAUGGGGGUGCAUUUUCUCCUGCAAGCCGGUAGCCUUUGUCGGCAGCUAGCUGCAGCAAGGGCUCAGGGAUGGAGGGGGCUGAGCCUGGUGACAACAGAGGAUUGAGCAUCA
B5: chr7:141441981:141441982:+_ENSG00000106028_ENST00000265304|hu_mus|hu_hu_hu_mus_False|48_88 (ssRNA)
RNA: GGGAGUUCUACAGUCCGACGAUCCUCAUGUCUUACAAACUGACGAAGUACCUGUAACACAGGUCUUCGAAACAUGGCUUCUGUUUUCUUUUCUUACUAAUCUUUAGGCUUUUCCUAAAGGAAAGAAAGAAAAGAGAAAAAUGACAACAGAGGAUUGAGCAUCA
B6: chr17:56552419:56552420:-_ENSMUSG00000013236_ENSMUST00000086828|mus_mus|mus_mus_mus_hu_False|78_78 (ssRNA)
RNA: GGGAGUUCUACAGUCCGACGAUCAAAAAAUACACUAUUUAAAAAAAAUGAAAUGUCAGAAAAAGAAGUUACACUGAGAGUUUUAAAAGAAAGCUGGAUUCUGGUCCCAGCCCAGUGUCCCCAGGCUGCAGAGCGGGGAGGAGCCAACAGAGGAUUGAGCAUCA
B7: chr17:56552419:56552420:-_ENSMUSG00000013236_ENSMUST00000086828|mus_mus|mus_mus_mus_hu_False|48_78 (ssRNA)
RNA: B6 RNA with G88A, G92A, C93U, U94A, G95A
B8: chr17:56552419:56552420:-_ENSMUSG00000013236_ENSMUST00000086828|mus_mus|mus_mus_mus_hu_False|38_78 (ssRNA)
RNA: B6 RNA with U98A, U99A, C100A, U101A, G102A, G103A, U104A, C105U, C106G
B9: chr17:56552419:56552420:-_ENSMUSG00000013236_ENSMUST00000086828|mus_mus|mus_mus_mus_hu_False|18_78 (ssRNA)
RNA: B6 RNA with U117G, C119A, C120G, C121G, A122C, G123A, C125G, U126G
B10: chr4:153332861:153332862:-_ENSG00000109670_ENST00000281708|hu_mus|FALSE|FALSE (ssRNA)
RNA: GGGAGUUCUACAGUCCGACGAUCCUCCUCUUGAUGUCUCGCUUGCUGCUGUGGAUCCUCCUCAACCACGCGAUUCAUCUGUCCCUCAUCAACCUGGCUUGAGGAAGCAUUCCCUCUCAGAGAGCCUCCAGUUCGUCGUCUUUUCAACAGAGGAUUGAGCAUCA
B11: 46544062_46544572_2905_CDS_ENSG00000123200_ENST00000242848|human|control|control (ssRNA)
RNA: GGGAGUUCUACAGUCCGACGAUCUUCUUGAGGUCGUACAACUUGGCUCAAGAGUCUGUGUUUUUCAUUUUUAUCAUCUCCACUGUUGUAGGCAUCACUGUCCGGAGAAUGUUCACGCCGGCGCUUCGGGGACUGUCUAGGGCUCAACAGAGGAUUGAGCAUCA
B12: chr2:180329438:180329439:+_ENSMUSG00000049401_ENSMUST00000029087|mus_mus|FALSE|FALSE (ssRNA)
RNA: GGGAGUUCUACAGUCCGACGAUCCUCAGAGACACCCUGAGGAUCUGGCUCCCCUGGGACCUGCUCCUGCCUGUUCCCCUCCAACUUCCUCUUCUUGCUUUCUUUGGGACUCGGGGACUUAGCCUCAUGCCUUUGGUCCCCAUCCAACAGAGGAUUGAGCAUCA
B13: chr3:150289932:150289933:+_ENSG00000144895_ENST00000460851|hu_hu|hu_hu_hu_mus_False|18_28 (ssRNA)
RNA: GGGAGUUCUACAGUCCGACGAUCCUUGUAGUUUUUAACAUCCCAUACUUCCAUUUGUCCUCGAAGAUUUCCAAAUCCAGCCAGCACUAAUAUAUGUCCAUGAGGGCUAUAGUAGGCUGCAUUACGAGGACCAGUCCCAAAGUCCAACAGAGGAUUGAGCAUCA
B14: chr16:94664382:94664383:+_ENSMUSG00000040785_ENSMUST00000117648|mus_hu|FALSE|FALSE (ssRNA)
RNA: GGGAGUUCUACAGUCCGACGAUCAAAAGCUGGUGCUGAAGAUGAAUCUGACACUGGUUUAGACUUUACAUCUGGUUUAAAUUCCCUAGCAGCUGGAUUCAGUUGUAGUUUAACUCGUACAUACUCCCCUGCUUUUGAAAUUUCCAACAGAGGAUUGAGCAUCA
B15: chr11:88707168:88707169:-_ENSMUSG00000018428_ENSMUST00000018572|mus_mus|FALSE|FALSE (ssRNA)
RNA: GGGAGUUCUACAGUCCGACGAUCAAGGGGAAGAGCGAACGCAACUGGAUUGCCAUCUUGGAGUCAGUCGAUGUGAAGUAGCUACACCUGCUCCUGGGCGACCGUCUAGGCACUCAAUCCUCCCGCCACCGCCCCCUGGCCCCCCAACAGAGGAUUGAGCAUCA
B16: chr3:184044699:184044700:+_ENSG00000114867_ENST00000411531|hu_hu|motif|central (ssRNA)
RNA: GGGAGUUCUACAGUCCGACGAUCAUUAUCUGUGCUUUCUGUGGGUACCGCUUGUUGAAGGGCUGAGAAGCGAUUCAAAGUACGGGUAGCUGGGCGAGCAGCUUCUGAUGCUGCGUCUGAGGGCUUGGCUCCUGAGCCUCCGCUCAACAGAGGAUUGAGCAUCA
B17: chrX:77155053:77155054:+_ENSG00000131174_ENST00000481445|hu_hu|motif|central (ssRNA)
RNA: GGGAGUUCUACAGUCCGACGAUCCGAACUUGGAGACGAUUUAGUGCGCUUUUGACCAAGGGAAACAUCGUGAAGGUGAAGCGGGAACUGCGGCAAUACAGCUGCUGCUUUGGUGCCAAUUCGCUUCAGGUACCCUUGAAGUGACAACAGAGGAUUGAGCAUCA
B18: chr2:153237265:153237266:-_ENSMUSG00000061411_ENSMUST00000109784|mus_mus|mus_mus_mus_hu_False|1_18 (ssRNA)
RNA: GGGAGUUCUACAGUCCGACGAUCAAAAAAAAAAAAAAAAAAGUGUCCUUGUGCCCAAAGUCUCAGGUGCUUGGAGUGUGGCUAGAAACAGCUCUUUUGGAUCCCACCUCUUUCAAAAAACAGUGUAACCAACUGGUAGGCAGGCAACAGAGGAUUGAGCAUCA
B19: chr2:153237265:153237266:-_ENSMUSG00000061411_ENSMUST00000109784|mus_mus|mus_mus_mus_hu_False|18_18 (ssRNA)
RNA: B18 RNA with A137G, G138A, C140G, A141C, G142A
B20: chr2:153237265:153237266:-_ENSMUSG00000061411_ENSMUST00000109784|mus_mus|mus_mus_mus_hu_False|18_78 (ssRNA)
RNA: B18 RNA with G66A, A137G, G138A, C140G, A141C, G142A
B21: chr5:71490711:71490712:+_ENSG00000131711_ENST00000296755|hu_hu|motif|central (ssRNA)
RNA: GGGAGUUCUACAGUCCGACGAUCCACAGGAGUGGGCACCUGGCCAGUGAGAUCCUUUUGGGUGGCCAGUGGCUGCUUCAGAAAGUCGGGAUGUUUGAGCUUUUCCAACCCUUCCAGGAUGUUGUACUGGGUGCUGUUCCCAGGCAACAGAGGAUUGAGCAUCA
B22: chr2:153237265:153237266:-_ENSMUSG00000061411_ENSMUST00000109784|mus_mus|mus_mus_mus_hu_False|18_28 (ssRNA)
RNA: B18 RNA with A115G, A137G, G138A, C140G, A141C, G142A
B23: chr2:153237265:153237266:-_ENSMUSG00000061411_ENSMUST00000109784|mus_mus|mus_mus_mus_hu_False|18_58 (ssRNA)
RNA: B18 RNA with U78C, G79A, A137G, G138A, C140G, A141C, G142A

In this test the target is T1, UNK ZnF1-3. In words: nsRBNS (natural sequence RNA bind-n-seq); RBNS binding buffer (assumed for nsRBNS): 25 mM Tris pH 7.5, 150 mM KCl, 3 mM MgCl2, 0.01% Triton X-100, 500 ug/ml BSA, 20 U/ml SUPERase-In, 4 C; UNK is unkempt and MSI1 is Musashi-1; names of the RNAs are library labels; protein concentration not given here; high values mean tight binding.
Take B1: the binding signal was 0.778 enrichment R.
To B2 belongs 0.885 enrichment R; to B3, 0.75 enrichment R; to B4, 1.08 enrichment R.
To B5 belongs 0.351 enrichment R.
For B6, the binding signal came to 4.51 enrichment R.
To B7 belongs 9.32 enrichment R; to B8, 9.26 enrichment R; to B9, 3.82 enrichment R.
To B10 belongs 0.439 enrichment R; to B11, 0.885 enrichment R; to B12, 0.716 enrichment R.
To B13 belongs 0.862 enrichment R; to B14, 1 enrichment R; to B15, 1.08 enrichment R.
The molecule B16 displayed a binding signal of 0.754 enrichment R.
Take B17: the binding signal worked out at 0.887 enrichment R.
The molecule B18 showed a binding signal of 6.33 enrichment R.
To B19 belongs 5.16 enrichment R.
Consider B20, for which the binding signal is 4.87 enrichment R.
To B21 belongs 1.1 enrichment R.
Molecule B22 returned a binding signal of 3.55 enrichment R.
To B23 belongs 4.98 enrichment R.
